Among all 5,500 compounds or so, about 2,000 (36%) were called active. Roughly 18% stayed inconclusive and do not appear here. No stated cut-off is given here; in the data, active means normalized growth mostly below about 0.91 (no sharp cut-off); inconclusive means no clear call, values can overlap the other calls; inactive means mostly above about 0.92. Some of the results follow.
Experiment: chemical genetic growth profiling, strain panel (AID 1159580);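 further: tested at 20 µM; growth read once vehicle control cultures reached saturation at 30 °C; 1 = growth at the plate median or of vehicle wells; lower values mean less growth of the strain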
Details: S. cerevisiae deletion strains, growth OD

Measured: normalized growth

COc1ccc(-c2c(OC)c3c(OC)c4c(cc3oc2=O)OC(C)(C)C=C4)cc1
active: locus YOL006C, strain TOP1, active compounds read low 1.54 [resistant]
inactive: locus YBR021W, strain FUR4, active compounds read low 1.08 | locus YBR229C, strain ROT2, active compounds read low 1.03 | locus YCL029C, strain bik1, active compounds read low 0.974 | locus YDL035C, strain GPR1, active compounds read low 1.09 | locus YDL074C, strain BRE1, active compounds read low 1.18 | locus YDL101C, strain DUN1, active compounds read low 0.99 | locus YDL185W, strain tfp1, active compounds read low 0.988 | locus YDL192W, strain arf1, active compounds read low 1.08 | locus YDR101C, strain arx1, active compounds read low 1.07 | locus YDR162C, strain NBP2, active compounds read low 1.06 | locus YDR318W, strain mcm21, active compounds read low 1 | locus YDR388W, active compounds read low 0.983 | locus YDR502C, strain sam2, active compounds read low 1.05 | locus YEL061C, strain CIN8, active compounds read low 1.02 | locus YER110C, active compounds read low 0.973 | locus YER155C, strain BEM2, active compounds read low 1.01 | locus YER167W, strain BCK2, active compounds read low 1.01 | locus YGL078C, strain dbp3, active compounds read low 1.02 | locus YGL086W, strain mad1, active compounds read low 1.05 | locus YGL248W, strain PDE1, active compounds read low 1.07 | locus YGR135W, strain pre9, active compounds read low 1.02 | locus YGR252W, strain gcn5, active compounds read low 1.21 | locus YHR030C, strain SLT2, active compounds read low 1 | locus YHR079C, strain IRE1 (second series), active compounds read low 0.991 | locus YHR094C, strain hxt1, active compounds read low 1 | locus YHR129C, strain ARP1, active compounds read low 1.02 | locus YHR200W, strain rpn10, active compounds read low 1.04 | locus YIL066C, strain RNR3, active compounds read low 1.01 | locus YIL073C, strain SPO22, active compounds read low 1.12 | locus YIL125W, strain kgd1, active compounds read low 1.02 | locus YIR030C, strain dcg1, active compounds read low 1.01 | locus YJL095W, strain BCK1, active compounds read low 1.08 | locus YJL134W, strain LCB3, active compounds read low 0.991 | locus YJL168C, strain set2, active compounds read low 1 | locus YJL187C, strain SWE1 (second series), active compounds read low 1 | locus YJR075W, strain HOC1, active compounds read low 1 | locus YKL009W, strain mrt4, active compounds read low 1.03 | locus YKL068W, active compounds read low 1.03 | locus YKL085W, strain MDH1 (second series), active compounds read low 1.04 | locus YKL085W, strain MDH1, active compounds read low 1.04 | locus YKL190W, strain CNB1, active compounds read low 0.988 | locus YKR001C, strain vps1, active compounds read low 1.09 | locus YLR039C, strain RIC1, active compounds read low 1.22 | locus YLR058C, strain SHM2, active compounds read low 1.01 | locus YLR102C, strain apc9, active compounds read low 0.972 | locus YLR268W, strain sec22, active compounds read low 1.04 | locus YLR330W, strain CHS5, active compounds read low 1.03 | locus YLR342W, strain FKS1 (second series), active compounds read low 1.03 | locus YLR371W, strain rom2, active compounds read low 0.992 | locus YML016C, strain PPZ1, active compounds read low 1.01 | locus YML032C, strain rad52, active compounds read low 0.987 | locus YML124C, strain tub3, active compounds read low 1.03 | locus YMR078C, strain ctf18, active compounds read low 0.993 | locus YMR223W, strain ubp8, active compounds read low 1.02 | locus YMR307W, strain GAS1, active compounds read low 1.32 | locus YNL067W, strain RPL9B, active compounds read low 1 | locus YNL153C, strain GIM3, active compounds read low 1.01 | locus YNL233W, strain BNI4, active compounds read low 1.05 | locus YNL250W, strain rad50, active compounds read low 0.999 | locus YNL271C, strain bni1, active compounds read low 1.03 | locus YNL298W, strain CLA4, active compounds read low 1.03 | locus YNL307C, strain MCK1, active compounds read low 0.967 | locus YNR052C, strain pop2, active compounds read low 1.02 | locus YOL012C, strain htz1 1.03 | locus YOL147C, strain pex11, active compounds read low 0.997 | locus YOR061W, strain CKA2, active compounds read low 1.02 | locus YOR069W, strain VPS5, active compounds read low 0.993 | locus YOR136W, strain idh2, active compounds read low 1 | locus YOR144C, strain elg1, active compounds read low 1.03 | locus YOR184W, strain ser1, active compounds read low 1.11 | locus YOR316C, strain cot1, active compounds read low 0.975 | locus YPL055C, strain LGE1, active compounds read low 1.16 | locus YPR119W, strain clb2, active compounds read low 0.978 | locus YPR141C, strain kar3, active compounds read low 1.03 | locus YPR163C, strain tif3, active compounds read low 1 | locus YPR167C, strain met16, active compounds read low 1.01 | strain wtn01, active compounds read low 1.07
